Results from PubChem BioAssay.
Active and inactive are the calls of the source.

Tests used:
[1] = test system: Plasmodium falciparum Sir2 (PF13_0152, Sir2A); assay: pfSir2 binders on small-molecule microarrays, primary screen, biochemical, small-molecule microarray, 635 nm fluorescence (AID 1098); conditions: small-molecule microarray binding, fluorescence 635 nm; higher = more signal;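 note: score merges spot fluorescence intensity with its signal-to-noise ratio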
[2] = small-molecule microarray binders of probe aDKK1, primary screen, biochemical, biotinylated probe, 635/667 nm fluorescence (AID 1099); conditions: higher = more signal;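 note: score merges 667nm spot fluorescence with signal to noise across triplicate slides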
[3] = small-molecule microarray binders of probe aCHRDL2, primary screen, biochemical, biotinylated probe, 635/667 nm fluorescence (AID 1100); conditions: higher = more signal
[4] = splicing luciferase reporter signal modulators, primary screen, spliceosome inhibition project, cell-based, HEK293, splice +/- reporter (AID 1101); conditions: luminescence, 24 h, higher = more signal, called active from +8 up or from −8 down;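 note: HEK293 cells carrying a splicing-competent luciferase reporter gene; test concentration not given here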
[5] = biological target: Fibroblast growth factor 10 (Homo sapiens) (UniProt O15520); assay: FGF10 binders on small-molecule microarrays, primary screen, biochemical, small-molecule microarray, 635 nm fluorescence (AID 1102); conditions: FGF10 binding, fluorescence 635 nm, higher = more signal
Sequence of Fibroblast growth factor 10 (Homo sapiens) (O15520 whole entry, looked up): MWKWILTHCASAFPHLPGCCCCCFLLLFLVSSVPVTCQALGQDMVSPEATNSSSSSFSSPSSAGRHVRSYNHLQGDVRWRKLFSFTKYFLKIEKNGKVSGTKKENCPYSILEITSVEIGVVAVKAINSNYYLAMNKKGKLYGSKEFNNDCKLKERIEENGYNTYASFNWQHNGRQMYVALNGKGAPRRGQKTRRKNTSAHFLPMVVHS

[6] = test system: glycogen synthase kinase-3 (GSK3A per assay name; protocol says GSK3B); assay: GSK3 binders on small-molecule microarrays, primary screen, biochemical, small-molecule microarray, 635 nm fluorescence, GSK3A (AID 1103); conditions: small-molecule microarray binding, fluorescence 635 nm; higher = more signal; note: the record names both GSK3A and GSK3B
[7] = biological target: Epidermal growth factor receptor (Homo sapiens) (UniProt P00533); assay: EGFR binders on small-molecule microarrays, primary screen, biochemical, small-molecule microarray, 635 nm fluorescence (AID 1104); conditions: EGFR binding, higher = more signal;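 note: score merges 667 nm emission intensity with spot signal to noise over triplicate slides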
Sequence of Epidermal growth factor receptor (Homo sapiens) (P00533 whole entry, looked up): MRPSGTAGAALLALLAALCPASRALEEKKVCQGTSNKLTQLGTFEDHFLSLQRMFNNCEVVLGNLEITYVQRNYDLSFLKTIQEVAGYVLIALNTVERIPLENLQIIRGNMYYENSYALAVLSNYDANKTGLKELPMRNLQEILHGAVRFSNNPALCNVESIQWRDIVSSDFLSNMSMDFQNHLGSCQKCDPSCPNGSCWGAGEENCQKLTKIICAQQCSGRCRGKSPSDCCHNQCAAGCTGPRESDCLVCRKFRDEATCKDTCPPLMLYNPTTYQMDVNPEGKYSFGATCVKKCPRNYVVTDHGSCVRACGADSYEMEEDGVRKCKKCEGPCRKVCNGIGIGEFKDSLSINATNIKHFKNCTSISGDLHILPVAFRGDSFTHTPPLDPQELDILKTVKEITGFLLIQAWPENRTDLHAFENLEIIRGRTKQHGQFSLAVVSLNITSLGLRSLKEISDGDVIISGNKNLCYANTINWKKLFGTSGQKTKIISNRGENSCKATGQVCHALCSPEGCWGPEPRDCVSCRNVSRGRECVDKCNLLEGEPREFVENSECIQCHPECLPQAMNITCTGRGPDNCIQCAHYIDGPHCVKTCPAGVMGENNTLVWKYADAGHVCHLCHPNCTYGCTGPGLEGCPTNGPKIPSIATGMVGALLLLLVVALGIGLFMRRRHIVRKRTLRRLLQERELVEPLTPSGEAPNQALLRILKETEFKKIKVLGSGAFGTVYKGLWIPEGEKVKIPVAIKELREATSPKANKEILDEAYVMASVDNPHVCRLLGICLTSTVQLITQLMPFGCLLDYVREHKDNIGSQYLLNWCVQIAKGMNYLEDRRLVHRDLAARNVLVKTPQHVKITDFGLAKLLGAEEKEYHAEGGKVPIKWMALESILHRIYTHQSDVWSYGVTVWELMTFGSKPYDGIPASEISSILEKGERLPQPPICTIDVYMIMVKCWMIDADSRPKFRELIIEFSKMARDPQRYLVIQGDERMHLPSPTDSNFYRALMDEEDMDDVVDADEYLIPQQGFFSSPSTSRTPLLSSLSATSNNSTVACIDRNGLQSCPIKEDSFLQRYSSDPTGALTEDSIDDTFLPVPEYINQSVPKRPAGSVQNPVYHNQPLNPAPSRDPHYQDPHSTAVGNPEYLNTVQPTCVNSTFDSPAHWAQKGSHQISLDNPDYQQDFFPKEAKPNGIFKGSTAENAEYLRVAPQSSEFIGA

[8] = biological target: Follistatin-related protein 3 (Homo sapiens) (UniProt O95633); assay: FSTL3 binders on small-molecule microarrays, primary screen, biochemical, small-molecule microarray, 635 nm fluorescence (AID 1105); conditions: FSTL3 binding, higher = more signal;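 note: score merges emission near 667 nm and signal to noise per printed spot across three slides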
Sequence of Follistatin-related protein 3 (Homo sapiens) (O95633 whole entry, looked up): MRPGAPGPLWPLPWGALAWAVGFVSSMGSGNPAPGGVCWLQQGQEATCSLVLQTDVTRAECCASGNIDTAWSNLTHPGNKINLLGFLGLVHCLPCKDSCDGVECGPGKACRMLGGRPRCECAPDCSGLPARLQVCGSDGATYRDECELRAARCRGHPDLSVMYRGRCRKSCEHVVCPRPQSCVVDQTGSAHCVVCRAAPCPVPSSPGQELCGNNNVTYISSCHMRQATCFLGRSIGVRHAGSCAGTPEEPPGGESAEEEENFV

[9] = biological target: Dickkopf-related protein 1 (Homo sapiens) (UniProt O94907); assay: DKK1 binders on small-molecule microarrays, primary screen, biochemical, small-molecule microarray, 635 nm fluorescence scan (AID 1106); conditions: DKK1 binding, higher = more signal;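 note: score merges emission near 667 nm with signal to noise over three replicate slides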
Sequence of Dickkopf-related protein 1 (Homo sapiens) (O94907 whole entry, looked up): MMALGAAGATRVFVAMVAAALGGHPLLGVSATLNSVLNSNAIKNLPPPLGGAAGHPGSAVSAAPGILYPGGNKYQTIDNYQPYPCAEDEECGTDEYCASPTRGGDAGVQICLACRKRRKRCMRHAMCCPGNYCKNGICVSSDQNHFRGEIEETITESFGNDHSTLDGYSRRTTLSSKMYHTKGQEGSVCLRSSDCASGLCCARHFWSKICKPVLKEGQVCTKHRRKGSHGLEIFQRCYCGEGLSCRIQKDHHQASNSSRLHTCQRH

[10] = test system: Inhibin beta A chain (activin A); assay: INHBA (activin A) binders on microarrays, primary screen, biochemical, small-molecule microarray, 635 nm fluorescence scan (AID 1107); conditions: small-molecule microarray binding, higher = more signal;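 note: mouse activin A protein probed at 4.33 µg/mL on printed slides; score merges bound-protein fluorescence near 667 nm with spot signal-to-noise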
[11] = test system: Human papillomavirus type 1a protein E7 (residues 44-93); assay: HPV1a E7 fragment binders on microarrays, primary screen, biochemical, small-molecule microarray, residues 44-93, 635 nm fluorescence (AID 1108); conditions: small-molecule microarray binding, fluorescence 635 nm; higher = more signal;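 note: E7 fragment applied at 1 µg/mL in TBST for 1 h at 4 C; score combines spot fluorescence with its signal to noise ratio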
[12] = modulators of HCV replicon luciferase signal, primary screen, HCV replication inhibitor project, Huh7 cells, luciferase reporter (AID 1109); conditions: 48 h, higher = more signal;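 note: huh7 hepatoma cells harbouring a luciferase neomycin HCV replicon reporter; luciferase luminescence as measure of HCV replicon replication; test concentration not given here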
[13] = biological target: Left-right determination factor 2 (Homo sapiens) (UniProt O00292); assay: LEFTY2 binders on small-molecule microarrays, primary screen, biochemical, small-molecule microarray, 635 nm fluorescence scan (AID 1110); conditions: LEFTY2 binding, higher = more signal
Sequence of Left-right determination factor 2 (Homo sapiens) (O00292 whole entry, looked up): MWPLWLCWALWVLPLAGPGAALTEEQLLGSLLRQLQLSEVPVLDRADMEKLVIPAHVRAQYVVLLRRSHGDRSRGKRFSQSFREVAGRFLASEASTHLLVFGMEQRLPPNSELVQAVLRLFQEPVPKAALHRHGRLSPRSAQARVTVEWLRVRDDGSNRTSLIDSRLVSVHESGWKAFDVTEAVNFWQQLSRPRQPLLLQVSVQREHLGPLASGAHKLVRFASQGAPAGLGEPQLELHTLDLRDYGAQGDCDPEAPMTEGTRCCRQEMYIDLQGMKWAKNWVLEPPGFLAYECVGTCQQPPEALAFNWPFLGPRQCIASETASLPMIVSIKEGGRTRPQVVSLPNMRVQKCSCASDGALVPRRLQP

[14] = biological target: Calmodulin-1 (Homo sapiens) (UniProt P0DP23); assay: CALM1 binders on microarrays, EGTA buffer, profiling panel, biochemical, small-molecule microarray, Cy5-labelled CALM1 (AID 1111); conditions: Cy5-CALM1 binding fluorescence, higher = more signal;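 note: labelled calmodulin applied in Tris saline Tween buffer holding calcium plus EGTA and DTT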
[15] = biological target: Calmodulin-1 (Homo sapiens) (UniProt P0DP23); assay: calcium-bound CALM1 binders on microarrays, profiling panel, artefact control for SMM control-protein annotation, biochemical, small-molecule microarray, Cy5-labelled CALM1, plus calcium (AID 1112); conditions: Cy5-CALM1 binding fluorescence, higher = more signal;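 note: score merges spot fluorescence with signal to noise from triplicate slides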
[16] = small-molecule microarray binders of probe aWnt5a, primary screen, biochemical, biotinylated probe, 635/667 nm fluorescence (AID 1113); conditions: higher = more signal;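 note: score merges 667 nm fluorescence intensity with signal-to-noise per printed feature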
[17] = small-molecule microarray binders of probe aShh, primary screen, biochemical, biotinylated probe, 635/667 nm fluorescence (AID 1114); conditions: higher = more signal;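 note: probe is biotin-labelled aShh protein from a stem cell growth factor screen; measures binding of labelled protein to compounds printed on the slide; score merges feature fluorescence at 667 nm with signal-to-noise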
[18] = small-molecule microarray binders of probe aNog, primary screen, biochemical, biotinylated probe, 635/667 nm fluorescence (AID 1115); conditions: higher = more signal;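 note: probe is biotinylated aNog protein used at 0.15 µg/mL for 1 h at 4 C; z-score combines 667 nm fluorescence of each spot with its signal to noise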
[19] = biological target: Torsin-1A-interacting protein 1 (Homo sapiens) (UniProt Q5JTV8); assay: LAP1 binders from COS7 cell lysate, primary screen, small-molecule microarray, 635/667 nm fluorescence (AID 1116); conditions: COS7-hLAP1 lysate binding, 635 nm fluorescence, higher = more signal
Sequence of Torsin-1A-interacting protein 1 (Homo sapiens) (Q5JTV8 whole entry, looked up): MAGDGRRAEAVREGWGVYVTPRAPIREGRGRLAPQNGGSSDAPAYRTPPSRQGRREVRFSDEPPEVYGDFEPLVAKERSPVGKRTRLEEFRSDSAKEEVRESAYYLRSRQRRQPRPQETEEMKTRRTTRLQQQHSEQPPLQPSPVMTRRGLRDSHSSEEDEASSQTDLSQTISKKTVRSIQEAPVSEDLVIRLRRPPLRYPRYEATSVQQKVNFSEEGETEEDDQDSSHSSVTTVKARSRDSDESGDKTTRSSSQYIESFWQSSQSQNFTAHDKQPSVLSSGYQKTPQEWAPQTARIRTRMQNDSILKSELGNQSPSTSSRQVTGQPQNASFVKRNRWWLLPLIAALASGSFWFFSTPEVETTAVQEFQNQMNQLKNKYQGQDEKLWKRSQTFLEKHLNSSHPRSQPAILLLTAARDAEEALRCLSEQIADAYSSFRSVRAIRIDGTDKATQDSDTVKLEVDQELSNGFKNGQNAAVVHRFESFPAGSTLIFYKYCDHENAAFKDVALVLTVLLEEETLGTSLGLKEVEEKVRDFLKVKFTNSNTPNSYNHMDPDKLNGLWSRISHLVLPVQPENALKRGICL

[20] = biological target: Alpha-bungarotoxin (Bungarus multicinctus) (UniProt P60615); assay: alpha-bungarotoxin binders on microarray, profiling panel, artefact control for SMM control protein annotation, biochemical, small-molecule microarray, Alexa647 label, 635/667 nm fluorescence (AID 1117); conditions: alpha-BTX-A647 binding fluorescence, higher = more signal
Sequence of Alpha-bungarotoxin (Bungarus multicinctus) (P60615 whole entry, looked up): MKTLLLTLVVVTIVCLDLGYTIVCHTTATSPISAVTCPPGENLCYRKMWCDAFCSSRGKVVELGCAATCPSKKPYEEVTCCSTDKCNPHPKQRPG

Compound	composite z-score [1]	composite z-score [2]	composite z-score [3]	z-score [4]	composite z-score [5]	composite z-score [6]	composite z-score [7]	composite z-score [8]	composite z-score [9]	composite z-score [10]	composite z-score [11]	z-score [12]	composite z-score [13]	composite z-score [14]	composite z-score [15]	composite z-score [16]	composite z-score [17]	composite z-score [18]	composite z-score [19]	composite z-score [20]
COCCCNC(=O)[C@@]1(Cc2ccccc2I)c2ccccc2C(=O)N(Cc2ccccc2C(F)(F)F)[C@H]1c1ccc(CO)cc1	0.228	0.201	0.883	0.544 (inactive)	0.0125	-0.559	-1.71	-0.961	-1.68	-0.601	1.1	-0.594	-2.26	-0.285	-0.664	-0.136	-0.0848	0.2	-0.0065	-0.458
CCOC(=O)C1=CCC(c2ccncc2)N(S(=O)(=O)c2ccc(C)cc2)C1 (stereo not given)	1.03	0.205	0.198	-1.3 (inactive)	1.34	1.29	0.432	1.05	0.332	0.856	1.47	-2.8	0.502	1.61	0.276	-0.0125	-0.154	-0.389	2.15	0.842
COC(=O)[C@@]1(Cc2ccc(F)cc2)[C@H]2c3cc(C(=O)N4CCCC4)n(Cc4ccc(OC(F)(F)F)cc4)c3C[C@H]2CN1C(=O)c1ccccc1	0.776	0.142	0.548	1.08 (inactive)	-0.135	-0.141	-0.564	-1.03	-0.559	0.602	0.118	0.234	-0.763	0.028	0.336	0.164	0.265	1.17	0.383	-0.272
COc1cc(Cc2cc3c(c(CCc4ccccc4)n2)[Si](C(C)C)(C(C)C)O[C@H]3c2ccccc2)cc(OC)c1OC	1.05	0.0709	0.366	-1.06 (inactive)	-0.507	-1.04	-0.4	-0.617	-0.308	0.87	-1.18	-2.37	0.151	-0.448	-0.425	-0.0107	-0.138	-0.0827	0.415	0.537
C=CC[C@H](OC(=O)Nc1ccc(SC)cc1)c1ccc(O)c(F)c1	0.983	-0.172	0.277	-0.354 (inactive)	-0.918	-0.786	-0.392	-0.88	-1.17	0.536	-0.419	0.599	-0.722	-0.652	-0.328	-0.147	-0.0709	-0.267	1.82	-0.165
CCCCC(=C=CC[C@@H](O)c1ccccc1OCCO)C[C@@H](O)c1ccccn1	1.55	-0.124	-0.167	-0.0777 (inactive)	0.473	-0.644	0.125	0.143	0.141	0.624	0.361	-1.61	-0.139	-0.408	-0.669	-0.113	-0.0904	-0.108	-0.194	0.888
O=C(CS)NCCCCCCNC(=O)[C@H]1C[C@H]2C(=O)NCC(=O)N2[C@H]1c1cccc(OCCO)c1	1.09	-0.0292	-0.027	-2.02 (inactive)	0.901	-0.21	0.696	0.604	0.602	0.665	0.864	0.36	0.281	0.214	0.214	0.0079	0.123	0.113	0.469	1.36
CCOC(=O)C[C@H]1[C@H](OC(=O)c2cc3ccccc3oc2=O)[C@@H](NC(=O)Cc2ccc(OC)cc2)c2cc(OCCCO)ccc2N1C(=O)Cc1ccc(OC)cc1	0.776	-0.249	-0.43	-1.28 (inactive)	0.703	0.382	0.455	0.789	0.328	0.156	0.351	-1.73	0.594	-0.326	-0.54	-0.096	-0.145	-0.0428	0.0475	0.329
CCOC(=O)C1=CC[C@@H](c2ccccc2)N(S(=O)(=O)c2ccc(C)cc2)[C@@H]1C#N	0.921	0.386	0.868	0.694 (inactive)	0.562	-0.199	-0.181	0.364	-0.542	0.767	1.32	-1.72	0.0775	1.2	0.325	0.0438	0.14	0.404	0.349	0.786
CO[C@H]1O[C@H](CO)[C@@H](OC(=O)Nc2cccc(F)c2)[C@H](OC(=O)c2cc3ccccc3[nH]2)[C@H]1OC(=O)c1cc2ccccc2[nH]1	-0.233	-0.448	-0.154	-1.57 (inactive)	0.284	-0.199	-0.213	0.469	0.135	0.0912	0.177	-2.25	0.0416	0.681	0.0008	-0.232	-0.138	-0.158	-0.009	0.698
C=CCN1C(=O)[C@@]2(O[C@@H](CCO)[C@H]([Si](C)(C)c3ccc(OC)cc3)[C@H]2C)c2cc(N3CCCCC3=O)ccc21	0.774	-0.0333	0.0918	-2.02 (inactive)	0.839	0.399	0.169	0.547	0.342	0.488	1.36	-3.29	0.264	0.721	0.519	-0.091	0.151	0.197	0.813	1.14
Cc1ccc(S(=O)(=O)N2[C@@H](c3ccccc3)C(C(=O)O)=C[C@H]2C(C)(C)C)cc1	1.19	1.08	1.01	0.233 (inactive)	0.644	1.35	0.374	0.819	0.0781	-0.124	1.15	-1.25	0.261	2.24	0.75	-0.0718	-0.107	-0.0252	1.49	1.94
